# Reference: PubChem BioAssay (NCATS)
# “And” between values parts separate entries of the source, which are not always exact repeats. Equal values may be shown once. Values without a mark were called inactive. Records with an inconclusive call do not appear. Where a call stands in place of a potency, no number is given. The source made the active and inactive calls. Unless noted, the call rests on the fitted dose curve; in most records, active means well fitted curve in the direction sought with a large enough effect; inconclusive means small, poorly fitted or top-dose-only effect, or another doubt; inactive means no such curve, though single readings can be large; an effect the other way counts as inactive or inconclusive.
# Key:
# [1] = target: Voltage-gated inwardly rectifying potassium channel KCNH2 (Homo sapiens) (UniProt Q12809); assay: qHTS Assay for Small Molecule Inhibitors of the Human hERG Channel Activity (AID 588834);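 further: lower thallium flux fluorescence means stronger hERG block; nearly all actives have a fitted effect of over 50% in size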; further: potency means the concentration at half of the fitted maximal effect
# Chain of Voltage-gated inwardly rectifying potassium channel KCNH2 (Homo sapiens) (Q12809 whole entry, looked up): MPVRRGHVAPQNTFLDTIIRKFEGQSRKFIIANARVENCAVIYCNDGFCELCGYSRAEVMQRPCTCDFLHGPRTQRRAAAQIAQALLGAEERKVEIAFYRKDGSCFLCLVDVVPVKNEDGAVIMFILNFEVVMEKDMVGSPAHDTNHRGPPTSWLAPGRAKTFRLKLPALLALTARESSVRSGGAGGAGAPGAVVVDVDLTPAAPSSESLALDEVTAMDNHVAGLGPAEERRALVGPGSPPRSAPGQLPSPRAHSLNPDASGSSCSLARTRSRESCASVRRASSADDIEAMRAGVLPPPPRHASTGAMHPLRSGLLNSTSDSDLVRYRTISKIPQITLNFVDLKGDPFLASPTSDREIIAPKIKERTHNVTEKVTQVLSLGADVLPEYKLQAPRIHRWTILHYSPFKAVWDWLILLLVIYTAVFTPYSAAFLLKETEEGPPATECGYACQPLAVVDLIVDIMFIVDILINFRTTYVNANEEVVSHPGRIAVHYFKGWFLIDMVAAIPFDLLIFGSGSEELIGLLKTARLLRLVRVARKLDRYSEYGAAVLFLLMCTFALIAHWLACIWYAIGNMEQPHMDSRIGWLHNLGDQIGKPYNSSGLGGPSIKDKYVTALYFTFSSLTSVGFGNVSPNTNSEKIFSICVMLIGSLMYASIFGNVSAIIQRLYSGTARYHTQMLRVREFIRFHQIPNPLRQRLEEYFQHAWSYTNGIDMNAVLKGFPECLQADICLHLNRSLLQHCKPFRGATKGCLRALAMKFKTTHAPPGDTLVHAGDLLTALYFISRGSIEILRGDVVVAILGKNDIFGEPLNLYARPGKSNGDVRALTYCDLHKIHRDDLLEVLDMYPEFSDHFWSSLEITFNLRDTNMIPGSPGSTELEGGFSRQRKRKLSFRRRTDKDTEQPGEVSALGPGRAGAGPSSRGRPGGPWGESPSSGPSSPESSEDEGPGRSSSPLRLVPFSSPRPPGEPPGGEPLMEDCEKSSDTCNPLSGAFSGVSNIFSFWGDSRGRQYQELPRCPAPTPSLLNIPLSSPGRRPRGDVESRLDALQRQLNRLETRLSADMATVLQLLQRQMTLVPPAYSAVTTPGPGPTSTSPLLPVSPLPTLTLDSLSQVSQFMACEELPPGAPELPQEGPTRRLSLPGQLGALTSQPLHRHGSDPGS
# In short: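 Kinetic FDSS fluorescence; U2OS + hERG BacMam (~100 virus particles/cell); FluxOR Tl+ flux; ~10 min cpd; AC50 (Hill).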
# [2] = target: Luciferin 4-monooxygenase (Photinus pyralis) (UniProt P08659); assay: Biochemical firefly luciferase enzyme assay for NPC (AID 624030); further: nearly all actives have a fitted effect of over 70% in size; further: potency means the concentration at half of the fitted maximal effect
# Chain of Luciferin 4-monooxygenase (Photinus pyralis) (P08659 whole entry, looked up): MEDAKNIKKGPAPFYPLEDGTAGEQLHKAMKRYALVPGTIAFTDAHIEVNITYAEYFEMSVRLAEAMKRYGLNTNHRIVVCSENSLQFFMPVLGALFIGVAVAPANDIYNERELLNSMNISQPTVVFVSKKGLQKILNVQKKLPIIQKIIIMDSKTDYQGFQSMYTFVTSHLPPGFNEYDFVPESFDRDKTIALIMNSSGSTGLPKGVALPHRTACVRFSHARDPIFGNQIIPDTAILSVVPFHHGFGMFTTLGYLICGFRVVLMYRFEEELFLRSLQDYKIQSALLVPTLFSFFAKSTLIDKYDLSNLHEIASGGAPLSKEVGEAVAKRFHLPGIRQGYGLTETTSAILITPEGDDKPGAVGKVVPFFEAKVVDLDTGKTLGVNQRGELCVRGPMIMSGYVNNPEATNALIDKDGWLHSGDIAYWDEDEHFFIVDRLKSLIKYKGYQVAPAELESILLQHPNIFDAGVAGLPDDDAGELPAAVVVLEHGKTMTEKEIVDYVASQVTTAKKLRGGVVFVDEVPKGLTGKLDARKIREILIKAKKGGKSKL
# In short: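 Direct inhibition of firefly luciferase enzyme (10 nM final, 50 mM Tris Acetate) assessed by luminescence within 5 minutes. Percent activity scaled between DMSO and PTC124 positive control, with concentration-effect curves classified by fit quality and response.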
# [3] = S16 Schwann cell viability assay (CellTiter-Glo assay) (AID 624031);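 further: native untransfected S16 rat Schwann cells; cellular ATP luminescence as a viability measure; nearly all actives have a fitted effect of over 70% in size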
# In short: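 Cells were seeded at 500-750 per well in phenol red-free DMEM with 10% FBS and left overnight. Compounds or DMSO were pinned in, incubation ran 24 h at 37 °C/5% CO2, then CellTiter-Glo reagent was added and luminescence measured.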
# [4] = S16 Schwann cell PMP22 intronic element beta-lactamase assay (AID 624044; calls by dose curve; further: nearly all actives have a fitted effect of over 15% in size); settings: S16 rat Schwann cells, PMP22 element beta-lactamase FRET, 24 h; ratio activity, negative = inhibition: at 38.3 µM (top of the series) unless noted
# In short: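 Rat S16 Schwann cells with beta-Lac driven by a PMP22 intronic element, compound-treated 24 h at 37 °C. LiveBLAzer FRET B/G read: 460 nm normalized to potassium clavulanate vs DMSO; 535 nm FRET as viability; concentration-effect curves classified.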
# [5] = S16 Schwann cell PMP22 intronic element firefly luciferase assay (AID 624032); further: nearly all actives have a fitted effect of over 30% in size; further: potency means the concentration at half of the fitted maximal effect
# In short: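 Luciferase reporter of PMP22 intronic-element expression in stably transfected S16 rat Schwann cells, read by ONE-Glo luminescence after 24 h compound exposure at 37 C. Activity scaled between DMSO (0%) and positive-control PTC124; concentration-effect curves quality-classified.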
# [6] = qHTS assay for small molecule activators of the nuclear factor-kappa B (NF-kB) signaling pathway (AID 651749; active means well fitted activation curve with a large enough effect in the signal ratio; the % refers to the signal ratio); settings: NF-kB-bla ME-180 cells, beta-lactamase FRET ratio, 16 h; hits give high values
# In short: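 Stably transfected ME-180 line; NF-kB response element upstream of beta-lactamase. Treatment: compound or DMSO, 16 hr. Detection: fluorescent FRET substrate.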
# [7] = target: Tumor necrosis factor (Homo sapiens) (UniProt P01375); assay: qHTS assay to identify small molecules that stimulate Tumor Necrosis Factor-alpha (TNF-alpha) secretion (AID 651757; active means well fitted curve in the direction sought with a large enough effect in the signal ratio; the % refers to the signal ratio)
# Chain of Tumor necrosis factor (Homo sapiens) (P01375 whole entry, looked up): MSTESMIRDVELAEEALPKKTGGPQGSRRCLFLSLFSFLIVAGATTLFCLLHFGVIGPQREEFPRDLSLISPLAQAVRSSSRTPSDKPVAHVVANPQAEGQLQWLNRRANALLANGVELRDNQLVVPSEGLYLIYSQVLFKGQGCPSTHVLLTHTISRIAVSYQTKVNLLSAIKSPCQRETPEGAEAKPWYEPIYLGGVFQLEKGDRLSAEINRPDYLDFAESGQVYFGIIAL
# In short: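 Secreted TNF-alpha from compound-treated THP-1 cells (17 hrs, 37 C) was quantified with a homogeneous time-resolved fluorescence antibody assay.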
# [8] = qHTS assay for environmental chemicals that activate the Aryl hydrocarbon Receptor (AhR) signaling pathway (AID 651777); settings: 1A2-DRE human hepatoma cells, luciferase, 24 h; activation: hits give high values; further: nearly all actives have a fitted effect of over 15% in size
# In short: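 AhR activation is scored as a rise in luciferase from a stable DRE–CYP1A2 promoter construct in human hepatoma cells. Treatment lasts 24 hr at 37 C; detection uses One-Glo after 30 min at room temperature.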
# [9] = target: Peroxisome proliferator-activated receptor alpha (Homo sapiens) (UniProt Q07869); assay: qHTS assay for small molecule agonists of the peroxisome proliferator-activated receptor alpha (PPARalpha) signaling pathway (AID 651778); settings: PathHunter PPARalpha complementation, chemiluminescence, 6 h; hits give high values
# Chain of Peroxisome proliferator-activated receptor alpha (Homo sapiens) (Q07869 whole entry, looked up): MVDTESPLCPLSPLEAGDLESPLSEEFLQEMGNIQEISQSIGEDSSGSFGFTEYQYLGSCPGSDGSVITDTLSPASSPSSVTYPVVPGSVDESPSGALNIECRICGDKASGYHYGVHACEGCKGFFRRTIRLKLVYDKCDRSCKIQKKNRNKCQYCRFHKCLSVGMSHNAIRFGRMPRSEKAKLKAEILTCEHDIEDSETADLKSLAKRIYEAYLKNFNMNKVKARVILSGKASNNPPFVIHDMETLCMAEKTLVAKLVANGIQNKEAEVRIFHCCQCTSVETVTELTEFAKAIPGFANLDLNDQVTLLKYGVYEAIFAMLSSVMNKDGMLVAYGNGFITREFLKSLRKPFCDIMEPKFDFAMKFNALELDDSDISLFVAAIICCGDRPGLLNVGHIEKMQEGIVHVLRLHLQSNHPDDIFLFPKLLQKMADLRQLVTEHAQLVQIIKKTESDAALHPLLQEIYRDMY
# In short: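 Chemiluminescence from complemented enzyme reported PPARalpha activation in cells after 6 hr of compound treatment at 37 C. The detection reagent was incubated for 60 min at room temperature, and compounds were scored as agonists.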
# [10] = target: Nuclear receptor ROR-gamma (Homo sapiens) (UniProt P51449); assay: qHTS assay for small molecule antagonists of the retinoid-related orphan receptor gamma (ROR-gamma) signaling pathway (AID 651802); further: nearly all actives have a fitted effect of over 60% in size; further: potency means the concentration at half of the fitted maximal effect
# Chain of Nuclear receptor ROR-gamma (Homo sapiens) (P51449 whole entry, looked up): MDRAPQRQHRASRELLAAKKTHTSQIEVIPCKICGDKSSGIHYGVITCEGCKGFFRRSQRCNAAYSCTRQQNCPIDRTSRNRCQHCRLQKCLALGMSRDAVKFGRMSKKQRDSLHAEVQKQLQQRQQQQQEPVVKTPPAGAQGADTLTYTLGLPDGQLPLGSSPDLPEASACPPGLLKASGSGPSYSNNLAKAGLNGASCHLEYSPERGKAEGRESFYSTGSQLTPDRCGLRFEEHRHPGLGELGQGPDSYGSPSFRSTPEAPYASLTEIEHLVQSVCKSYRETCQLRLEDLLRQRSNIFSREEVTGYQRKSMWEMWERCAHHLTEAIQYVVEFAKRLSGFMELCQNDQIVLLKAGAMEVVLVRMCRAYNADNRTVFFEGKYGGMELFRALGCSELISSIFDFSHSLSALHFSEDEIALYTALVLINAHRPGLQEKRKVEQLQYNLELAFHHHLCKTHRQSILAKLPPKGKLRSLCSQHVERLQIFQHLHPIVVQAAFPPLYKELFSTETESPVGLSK
# In short: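 Antagonism is scored as a fall in luminescence from a RORE-luciferase reporter in CHO cells expressing ROR under a TET-inducible promoter, measured 16hr after doxycycline induction in the presence of compound.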
# [11] = qHTS assay for small molecule activators of the p53 signaling pathway (AID 651743; active means well fitted activation curve with a large enough effect in the signal ratio, not every such curve was filed as active; the % refers to the signal ratio; further: potency means the concentration at half of the fitted maximal effect); settings: HCT-116 p53RE-bla, beta-lactamase FRET ratio, 16 h; activation: hits give high values
# In short: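 Screen for p53 pathway agonists uses stably transfected p53RE-bla HCT-116 cells, 4,000 per well, treated 16 h at 37 C with compounds in DMSO.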
# [12] = qHTS assay for small molecule disruptors of the mitochondrial membrane potential - 1 hr assay (AID 651754; calls by dose curve; further: nearly all actives have a fitted effect of over 35% in size)
# In short: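 Steps: seed HepG2 cells and let attach overnight; pin-transfer compound or vehicle; incubate 1 hr at 37C; add Mito-MPS dye for 30 min; read two-channel fluorescence for monomer and aggregate forms.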
# [13] = qHTS assay for small molecule disruptors of the mitochondrial membrane potential - 5 hr assay (AID 651755; calls by dose curve; further: nearly all actives have a fitted effect of over 40% in size)
# In short: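 HepG2, 2,000 cells/well, overnight attach; cpd or DMSO 5 hr, 37C/5% CO2; Mito-MPS 30 min 37C; fluor 490/535 + 540/590 nm.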
# [14] = qHTS assay to identify small molecules that stimulate interleukin-8 (IL-8) secretion (AID 651758; active means well fitted activation curve with a large enough effect in the signal ratio; the % refers to the signal ratio)
# In short: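 Secreted IL-8 measured by TR-FRET sandwich (cryptate and XL665 antibodies) from THP-1 cells exposed to compound overnight (16 hrs, 37 C).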
# [15] = qHTS assay for small molecule agonists of the antioxidant response element (ARE) signaling pathway (AID 651741; active means well fitted activation curve with a large enough effect in the signal ratio; the % refers to the signal ratio; further: potency means the concentration at half of the fitted maximal effect)
# In short: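 Seeding 2,000 ARE-bla HepG2 cells per well preceded a 5 h incubation at 37 C/5% CO2 and a 16 h compound exposure at 37 C. Beta-lactamase reporter activity was then quantified by fluorescence after 2 h with LiveBLAzer B/G FRET substrate.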
structure (smiles),measurement,setting,value
NC(=O)CC[C@@H]1NC(=O)[C@H](Cc2ccccc2)NC(=O)[C@H](Cc2ccc(O)cc2)NC(=O)[C@@H](N)CSSC[C@@H](C(=O)N2CCC[C@H]2C(=O)N[C@@H](CCCN=C(N)N)C(=O)NCC(N)=O)NC(=O)[C@H](CC(N)=O)NC1=O,Potency,[1],inactive
same,Potency,[2],inactive
same,Potency,[3],inactive
same,"ratio activity, negative = inhibition",[4],-1.23%
CC(C)OC(=O)Nc1ccc2nc(-c3cscn3)[nH]c2c1,Potency,[1],inactive
same,Potency,[2],9.07 µM (active)
same,Potency,[5],inactive
CCOC(C)OCC,Potency,[1],inactive
same,Potency,[2],inactive
same,Potency,[3],inactive
same,Potency,[5],inactive
same,activation,[6],0.0884%
same,Potency,[7],inactive
same,activation,[8],-0.455%
same,max response,[9],-1.13%
same,Potency,[10],inactive
Cn1c(O)c(N=NC(N)=S)c2ccccc21,Potency,[1],inactive
same,Potency,[2],inactive
same,Potency,[5],inactive
CCN(CC)CCC(=O)N1c2ccccc2Sc2ccc(Cl)cc21,Potency,[1],14.1 µM (active)
same,Potency,[2],inactive
same,Potency,[5],10.2 µM (active)
O[C@@H]([C@H](O)[C@H](O)CBr)[C@H](O)CBr,Potency,[1],inactive
same,Potency,[2],inactive
same,Potency,[3],inactive
same,"ratio activity, negative = inhibition",[4],3.07%
C[C@H](CCCC(C)(C)O)[C@H]1CC[C@H]2[C@@H]3CC=C4C[C@@H](O)CC[C@]4(C)[C@H]3CC[C@]12C,Potency,[1],inactive
same,Potency,[2],inactive
same,Potency,[5],inactive
CCCCC,Potency,[1],inactive
same,Potency,[2],inactive
same,Potency,[3],inactive
same,"ratio activity, negative = inhibition",[4],1.47%
same,activation,[11],2.34%
same,activation,[6],-0.668%
same,Potency,[12],inactive
same,Potency,[13],inactive
same,Potency,[7],inactive
same,max response,[9],-0.71%
same,Potency,[10],inactive
COc1ccccc1N1CCN(CCCC(=O)c2ccc(F)cc2)CC1,Potency,[1],1.41 µM (active)
same,Potency,[2],inactive
same,Potency,[3],inactive
same,"ratio activity, negative = inhibition",[4],-14.3%
O=C(O)COc1ccccc1/C=N/NC(=O)c1ccncc1,Potency,[1],inactive
same,Potency,[2],inactive
same,Potency,[5],inactive
NCC[C@H](O)C(=O)N[C@@H]1C[C@H](N)[C@@H](O[C@H]2O[C@H](CN)CC[C@H]2N)[C@H](O)[C@H]1O[C@H]1O[C@H](CO)[C@@H](O)[C@H](N)[C@H]1O,Potency,[1],inactive
same,Potency,[2],inactive
same,Potency,[5],inactive
CCCCC[C@H](O)/C=C/[C@H]1[C@H](O)CC(=O)[C@@H]1C/C=C\CCCC(=O)O,Potency,[1],inactive
same,Potency,[2],inactive
same,Potency,[3],inactive
same,"ratio activity, negative = inhibition",[4],-1.59%
Cn1cc(NC(=O)c2cc(NC(=O)c3cc(NC=O)cn3C)cn2C)cc1C(=O)NCCC(=N)N,Potency,[1],inactive
same,Potency,[2],inactive
same,Potency,[3],inactive
same,"ratio activity, negative = inhibition",[4],5.48%
C/C=C/C=C/C(=O)O,Potency,[1],inactive
same,Potency,[2],inactive
same,Potency,[3],inactive
same,Potency,[5],inactive
same,Potency,[7],inactive
same,Potency,[14],inactive
same,activation,[8],0.214%
same,max response,[9],0.184%
same,Potency,[10],inactive
CC(C)(C)CC(C)(C)c1ccc(OCCO)cc1,Potency,[1],inactive
same,Potency,[2],inactive
same,Potency,[3],inactive
same,"ratio activity, negative = inhibition",[4],-12.4%
same,Potency,[15],37.6 µM (active)
same,activation,[11],9.34%
same,activation,[6],0.716%
same,Potency,[12],inactive
same,Potency,[7],inactive
same,activation,[8],2.97%
same,max response,[9],20.4%
same,Potency,[10],42.2 µM (active)
CN1CCCC(CN2c3ccccc3Sc3ccccc32)C1 (stereo not given),Potency,[1],12.6 µM (active)
same,Potency,[2],inactive
same,Potency,[5],inactive
O=C(O)c1ccc(OCCn2ccnc2)cc1,Potency,[1],inactive
same,Potency,[2],inactive
same,Potency,[5],inactive
N#Cc1ccc2c(c1)N(CCCN1CCC(O)CC1)c1ccccc1S2,Potency,[1],14.1 µM (active)
same,Potency,[2],inactive
same,Potency,[3],inactive
same,"ratio activity, negative = inhibition",[4],-13.2%
CC(C)CCC[C@@H](C)[C@H]1CC[C@H]2[C@@H]3CC[C@@H]4C[C@H](O)CC[C@]4(C)[C@H]3CC[C@]12C,Potency,[1],inactive
same,Potency,[2],inactive
same,Potency,[5],inactive
CSc1nc2cc(Oc3cccc(Cl)c3Cl)c(Cl)cc2[nH]1,Potency,[1],31.6 µM (active)
same,Potency,[2],inactive
same,Potency,[3],inactive
same,"ratio activity, negative = inhibition",[4],-0.19%
O=c1[nH]c(=O)n([C@H]2C[C@H](O)[C@@H](CO)O2)cc1/C=C/Br,Potency,[1],inactive
same,Potency,[2],inactive
same,Potency,[3],inactive
same,"ratio activity, negative = inhibition",[4],-1.39%
N[C@@H](Cc1cc(I)c(Oc2ccc(O)c(I)c2)c(I)c1)C(=O)O,Potency,[1],inactive
same,Potency,[2],inactive
same,Potency,[3],inactive
same,"ratio activity, negative = inhibition",[4],-3.84%
same,activation,[11],5%
same,max response,[9],-3.23%
COc1cc(NCCCC(C)N)c2ncccc2c1 (stereo not given),Potency,[1],inactive
same,Potency,[2],inactive
same,Potency,[5],6.42 µM (active)
O=c1n(CC2CO2)c(=O)n(CC2CO2)c(=O)n1CC1CO1 (stereo not given),Potency,[1],inactive
same,Potency,[2],inactive
same,Potency,[3],inactive
same,"ratio activity, negative = inhibition",[4],-25.3%
same,Potency,[15],7.5 µM (active) and 6.86 µM (active)
same,Potency,[11],15.8 µM (active) and 39.8 µM (active)
same,activation,[6],-0.976% and -0.874%
same,Potency,[12],inactive
same,Potency,[13],inactive
same,activation,[8],1.5% and 3.12%
same,max response,[9],-0.847% and -0.241%
same,Potency,[10],inactive
CN(C)C(=O)CCSC(SCCC(=O)O)c1cccc(/C=C/c2ccc3ccc(Cl)cc3n2)c1 (stereo not given),Potency,[1],inactive
same,Potency,[2],2.87 µM (active)
same,Potency,[5],inactive
same,"ratio activity, negative = inhibition",[4],-0.229%
